This is a sample that favours compounds with a hit; in the whole collection about 7.4% have one here.
FLuc counter: firefly luciferase modulation, counter-screen for miR-21 project; P08659; purified FLuc, Km substrates, luminescence inhibition; Potency, µM (series often up to 57.5 µM), without a hit: top-dose activity change, negative = inhibition, most hits filed as inhibitors; 360,000 compounds, 6.9% hits; AID 588342;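 note: plate controls were vehicle for no effect and reference inhibitor for full effect; nearly all actives have a fitted effect of over 55% in size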
Target sequence (P08659 whole entry, looked up): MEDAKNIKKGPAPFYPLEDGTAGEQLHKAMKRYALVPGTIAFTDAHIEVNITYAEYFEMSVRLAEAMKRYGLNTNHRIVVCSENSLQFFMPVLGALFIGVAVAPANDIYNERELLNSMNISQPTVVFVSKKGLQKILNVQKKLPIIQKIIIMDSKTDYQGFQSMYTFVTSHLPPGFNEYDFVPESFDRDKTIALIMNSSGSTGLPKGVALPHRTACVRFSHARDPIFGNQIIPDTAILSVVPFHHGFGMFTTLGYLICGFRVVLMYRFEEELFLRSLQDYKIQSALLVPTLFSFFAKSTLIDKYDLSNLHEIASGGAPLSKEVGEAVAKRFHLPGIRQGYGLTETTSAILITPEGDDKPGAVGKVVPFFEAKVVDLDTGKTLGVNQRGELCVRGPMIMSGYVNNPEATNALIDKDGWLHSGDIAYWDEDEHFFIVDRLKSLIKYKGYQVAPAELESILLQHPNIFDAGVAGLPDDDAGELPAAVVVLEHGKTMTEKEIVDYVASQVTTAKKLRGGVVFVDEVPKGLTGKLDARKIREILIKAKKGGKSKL
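Purified P. pyralis luciferase, 10 nM final, with Km-level 10 uM D-luciferin and 10 uM ATP in 50 mM Tris acetate pH 7.5, 10 mM Mg acetate, 0.01% Tween-20, 0.05% BSA; 6-point qHTS titration about 60 µM downward; luminescence read.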
NPC1 prom act: activators of NPC1 promoter; Huh7 NPC1 promoter luciferase reporter, 24 h; Potency, µM (titrated, usually from 9.22 µM), without a hit: at the highest dose activation, most hits filed as activators; 320,000 compounds, 2.4% hits; note: % of control where 0% means no effect; nearly all actives have a fitted effect of over 60% in size
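Compounds in DMSO were transferred onto Huh7 NPC1-luciferase reporter cells pre-incubated 2 h; after 24 h at 37 °C, Amplite reagent was dispensed and luminescence recorded 10 min later.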
SMN2 splice enh: SMN2 splice variant enhancement; HEK293 SMN2-luciferase splicing reporter, luminescence, 30-36 h; Potency, µM (top dose mostly 46.1 µM), for the others: at the highest dose activity change, positive = activation, usual class: activators; 210,000 compounds, 2.8% hits; AID 1458; note: % of control where 0% means no effect; nearly all actives have a fitted effect of over 55% in size
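qHTS luciferase splicing reporter: luminescence rises when SMN2 exon 7 is included in transfected HEK293 cells. Compound exposure lasted 30-36 h at 37C, with 4.5 mM final sodium butyrate as control, followed by a ONE-Glo read.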
Rab9 promoter act: activates the Rab9 promoter | Potency, µM (highest dose often 9.22 µM), for the others: at the top dose activation, negative = inhibition, actives largely listed as activators | 320,000 compounds, 2.8% hits | AID 485297 | Huh7 Rab9 promoter-luciferase reporter, luminescence, 24 h; note: % of control where 0% means no effect; nearly all actives have a fitted effect of over 60% in size
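Huh7 cells stably carrying a Rab9 promoter-luciferase reporter, 1500 cells per well in OP-MEM I with 10% FBS, treated with compound 24 hours at 37C. Luciferase activity read by luminescence after 10 minutes with Amplite reagent.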
ELG1 genotoxic: inducers of genotoxicity in HEK293T ELG1-luciferase cells; HEK293T ELG1-luciferase reporter, luminescence, 16 h; Potency, µM (titrated, usually from 46 µM), for inactives: at the highest dose activity change, positive = activation, actives largely listed as activators; 330,000 compounds, 1.3% hits; note: % of control where 0% means no effect; nearly all actives have a fitted effect of over 60% in size
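Luminescence read-out: rising ELG1-luciferase signal, reflecting elevated ELG1 protein under genetic stress, flags genotoxic compounds. Cells were treated for 16 hr at 37 °C before ONE-Glo detection.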
* hit, by the source's call; ? = inconclusive; . = no result shown; [ ] = remark or other dose. Calls come from the whole dose curve; as a rule, active = well fitted curve in the direction sought with a large enough effect; inconclusive = small, poorly fitted or top-dose-only effect, or another doubt; inactive = no such curve, though single readings can be large; an effect the other way counts as inactive or inconclusive. Potency is the fitted concentration of half-maximal effect.

SMILES	FLuc counter	NPC1 prom act	SMN2 splice enh	Rab9 promoter act	ELG1 genotoxic
COc1ccccc1C(=O)NC(=O)COC(=O)c1ccc([N+](=O)[O-])cc1Cl	0%	-1%	.	-4%	1%
CCSC1=NC2(CCN(C(=O)NC3CCCCC3)CC2)N=C1c1ccc(C)cc1	2%	.	.	.	.
O=C(CCSc1ccccc1)N1CCCC1	17µM*	2.5µM*	11µM*	2.8µM*	?
CCOC(=O)Cc1csc(NC(=O)/C=C/c2ccccc2Cl)n1	1.2µM*	?	.	?	-7%
CCOC(=O)N/N=C/c1ccc(Oc2ccccc2)cc1	19µM*	?	?	?	15%
COC(=O)c1ccc(N2NC(=O)/C(=C/c3cc(OC)c(O)c(OC)c3)C2=O)cc1	8.5µM*	2%	.	-9%[1.84 µM]	0%
COc1cc(Cl)ccc1OCc1cc(C(=O)N(C)CC2CCCCO2)no1 (stereo not given)	19µM*	3.5µM*	.	4µM*	?
COc1ccc(-n2nnnc2-c2ccc(S(C)(=O)=O)cc2Cl)cc1	1%	0%	.	-3%[1.84 µM]	-5%
O=C(CCc1ccccc1)Nc1ccc(NC(=O)c2ccco2)cc1	-18%	17%	8%	17%	?
O=c1c2cn(Cc3ccccc3)c3ccccc3c-2nn1Cc1ccc(F)cc1Cl	2%	-2%	.	-2%	4%
NS(=O)(=O)c1cccc(NC(=O)CSc2nc3ccccc3c(=O)n2CC2CCCO2)c1 (stereo not given)	4%	-3%	.	-3%	-3%
Cc1c(C(=O)Nc2cccc([N+](=O)[O-])c2)csc1-c1ccccc1	0.85µM*	0.71µM*	28µM*	1.3µM*	?
CC(=O)c1csc(-c2ccccc2)n1	?	-1%	0%	12%	10%
NNC(=O)c1ccccc1OCc1ccccc1	-3%	-3%	.	-4%	1%
Oc1c(C=NCc2ccccc2)sc2ccccc12	11µM*	?	2%	2.8µM*	?
N#CCCn1cc(/C=C(\C#N)c2nc3ccccc3s2)c(-c2ccc(F)cc2)n1	-2%	-25%	-8%	1%	6%
C/C(=N/N=C1/NC(=O)CC(C(=O)O)S1)c1ccccc1 (stereo not given)	-4%	-3%	-13%	-1%	0%
O=C(c1ccc(-c2ccc(Cl)cc2Cl)o1)N1CCOCC1	8.5µM*	3.2µM*	22µM*	3.2µM*	?
CO/N=C/c1ccc(N2CCCC2)c([N+](=O)[O-])c1	17µM*	9%	-28%	20%	-1%
O=C(c1cc(C(F)(F)F)cc(C(F)(F)F)c1)N1CCC[C@@]2(CCN(Cc3ccccc3)C2)C1	.	.	-2%	.	.
COc1ccc(CCNC(=O)CN2C(=O)COc3ccc(C)cc32)cc1OC	0%	.	-5%	.	.
CN(C)S(=O)(=O)c1ccc(C(=O)OCC(=O)c2csc(N3CCCCC3)n2)cc1	?	11%	.	19%	7%
Cc1ccc(C(=O)Nc2ccc(S(=O)(=O)N3CCOCC3)cc2)cc1C	0%	-8%	.	0%	0%
CC(C)CC(=O)Nc1ccc2oc(-c3cccnc3)nc2c1	13µM*	?	?	?	?
NC(=O)c1ccccc1NCC(=O)c1ccc(Cl)cc1	?	0%	.	-9%	0%
SMILES	FLuc counter	NPC1 prom act	SMN2 splice enh	Rab9 promoter act	ELG1 genotoxic
Cc1ccc(C(=O)Nc2nc3ccc(S(C)(=O)=O)cc3s2)s1	2.4µM*	1.8µM*	11µM*	1.4µM*	16µM*
O=C(CSc1nc(NS(=O)(=O)c2ccccc2)cc(=O)[nH]1)Nc1ccc(Cl)cc1	-1%	-2%	.	-8%	-1%
O=C(N/N=C/c1ccc(OCc2ccc(F)cc2)cc1)c1ccccc1	-4%	9%	7%	-2%	11%
O=C(NC1CCCCC1)c1cc(-c2ccc(F)cc2)on1	-9%	1.4µM*	.	3.2µM*	16%
Cc1cc2nc3s/c(=C/c4ccc(-c5ccccc5C(=O)O)o4)c(=O)n3c2cc1C	4.8µM*	15%	.	11%	5%
Cc1ccc(-n2cc(CNCCCn3cccn3)c(-c3cccc(C)c3)n2)cc1	?	-4%	.	-4%	1%
Cc1ccc(Nc2nc(N)nc(CN3CCCCCC3)n2)c(C)c1	0%	-1%	-7%	-4%	-1%
COC(=O)c1ccc(CSc2nccn2C)cc1	?	18%	11µM*	18%	13µM*
O=C(Nc1cccc(C(=O)O)c1)/C(=C\c1ccc2c(c1)OCO2)NC(=O)c1ccc(Br)o1	21µM*	?	?	?	10%
CCc1nnc(NC(=O)c2oc3ccccc3c2COC(C)C)s1	.	.	.	.	3%
O=[N+]([O-])c1ccccc1N/N=C/c1c[nH]c2ccccc12	4.3µM*	?	13µM*	1%	4.1µM*
C=CCNC(=S)NNC(=O)CC12CC3CC(CC(C3)C1)C2	0%	4%	.	-4%	-1%
O=C(O)c1cc(-c2cccc(Cl)c2)nc2nc(N3CCCCC3)sc12	?	-1%	.	-4%	15%
CCc1cccc(NC(=O)c2cnn(-c3ccccc3)c2C)c1	2.1µM*	0.89µM*	.	2.2µM*	1.8µM*
O=C(NC(=S)NC1CCCCC1)c1ccc(F)cc1	?	?	.	4µM*	?
Cc1ccc(C)c(Cn2nc(C)n3c(cc4cc(C)ccc43)c2=O)c1	-5%	.	0%	.	.
Cc1cc(NCCCn2ccnc2)n2nc(C)c(-c3ccc(Cl)cc3)c2n1	15µM*	5%	.	0%	-1%
CC1CCCCN1C(=O)CSc1nnc(-c2ccccc2F)o1 (stereo not given)	?	2.5µM*	.	2.5µM*	?
Cc1ccc(S(=O)(=O)n2nc(-c3ccc(Cl)cc3)nc2NCc2ccco2)cc1	6%	13%	?	14%	?
CN(C)C(=O)COc1ncnc2sc(-c3ccccc3)cc12	?	21%	.	27%	?
CSc1ccc(-c2nc3cnccn3c2Nc2ccc3c(c2)OCO3)cc1	19µM*	0%	-2%	-4%	-1%
O=C(/C=C/c1ccco1)Nc1ccc(Cl)c(S(=O)(=O)N2CCOCC2)c1	19µM*	5%	.	-8%	-11%
COc1cccc(NC(=O)CCC(=O)Nc2cccc(OC)c2)c1	-1%	2%	-14%	6%	2%
CCn1c(=O)cc(OCC(=O)N2CCN(c3ccccc3OC)CC2)c2ccccc21	7%	.	12%	.	.
COc1cccc(Nc2nc3ccc(OC)cc3s2)c1	4.3µM*	?	20µM*	4.5µM*	?
Cc1ccc2nc(NC(=O)c3ccc4ncsc4c3)sc2c1	0.95µM*	1.6µM*	7.1µM*	1.3µM*	2.9µM*
COc1ccc(N=C2O/C(=C/c3sc(=S)n(CC4CCCO4)c3O)N=C2C#N)cc1 (stereo not given)	2.4µM*	13%	.	7%	-8%
COc1cccc(-c2cc(C(=O)Nn3cnnc3)c3ccccc3n2)c1	0.95µM*	16%	-1%	23%	5%
COc1ccc(/C=C/C(=O)c2ccc[nH]2)c(OC)c1OC	8.5µM*	?	?	?	?
